# Test results: PubChem BioAssay (EPA / NIEHS)
# Calls of active or inactive are those of the source. The calls were made as follows: active = hit-call score of the fitted dose curve at least 0.9, where 1 is the maximum; inactive = score below 0.9.
# Columns and labels:
# [1] = ATG_CRE_CIS: Attagene CIS-FACTORIAL HepG2 Assay for human cAMP Responsive Element (CRE) binding protein 3 (AID 2282926); conditions: HepG2 CRE cis-reporter, Attagene multiplexed mRNA; actives raise or lower the signal
# In short: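 We dosed HepG2 cells bearing multiple cis-promoter reporter units for 24 h and measured reporter mRNA by RT-PCR with capillary electrophoresis detection. Bidirectional concentration-response fitting used DMSO as negative control.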
# [2] = target: CCAAT/enhancer-binding protein beta (Homo sapiens) (UniProt P17676); experiment: ATG_C_EBP_CIS: Attagene CIS-FACTORIAL HepG2 Assay for human CCAAT/Enhancer Binding Protein (C/EBP) beta (AID 2282927); conditions: HepG2 Attagene cis-factorial transcription factor reporter; actives raise or lower the signal
# In short: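 HepG2 transiently transfected with multiplexed reporter units under cis-regulatory promoters reporting endogenous C/EBPb activity. After 24 h exposure, reporter mRNA assayed by RT-PCR, fluorescent labelling, HpaI digestion and capillary electrophoresis; bidirectional fitting versus DMSO.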
# [3] = ATG_CMV_CIS: Attagene CIS-FACTORIAL HepG2 Assay for human CMV (Internal Marker) (AID 2282928); conditions: HepG2 CMV promoter reporter, transcription factor profiling; actives raise or lower the signal;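 also: endpoint acts as a background internal control marker rather than a target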
# In short: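 Cell system: HepG2, transiently transfected multiple reporter units under cis promoters. Exposure: 24 h. Detection: RT-PCR, FAM labeling, HpaI digestion, capillary electrophoresis. Analysis: bidirectional, DMSO baseline.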
# [4] = ATG_DR4_LXR_CIS: Attagene CIS-FACTORIAL HepG2 Assay for human Liver X Receptor (LXR), DR4 submotif (AID 2282929); conditions: HepG2 Attagene DR4 cis-reporter, mRNA transcription; actives raise or lower the signal
# In short: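 The endpoint is DR4-element-driven reporter transcripts after 24 h chemical exposure of transfected HepG2 cells. These were measured via RT-PCR and capillary electrophoresis, and gain or loss of signal was fitted relative to DMSO controls.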
# [5] = target: Aryl hydrocarbon receptor (Homo sapiens) (UniProt P35869); experiment: ATG_Ahr_CIS: Attagene CIS-FACTORIAL HepG2 Assay for human Aryl Hydrocarbon Receptor (Ahr) (AID 2282930); conditions: HepG2 AhR cis-factorial reporter transcription; actives raise or lower the signal
# In short: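 HepG2 cells transiently transfected with cis-element-driven multiplexed reporter units; endogenous AhR activity read as reporter mRNA 24 h after dosing, via RT-PCR, 6-FAM labelling, HpaI digestion and capillary electrophoresis. Bidirectional fit relative to DMSO.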
# [6] = ATG_AP_1_CIS: Attagene CIS-FACTORIAL HepG2 Assay for human Activator Protein 1 (AP-1) (AID 2282931); conditions: HepG2 Attagene cis-factorial AP-1 reporter mRNA; actives raise or lower the signal
# In short: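 Readout is reporter transcript level from endogenous transcription factor activity, quantified by RT-PCR with fluorescent primer extension and capillary electrophoresis. Transiently transfected HepG2 cells, 24 h exposure. Curves fitted both directions versus DMSO.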
# [7] = ATG_AP_2_CIS: Attagene CIS-FACTORIAL HepG2 Assay for human Activator Protein 2 (AP-2) (AID 2282932); conditions: HepG2 AP-2 cis-reporter, Attagene transcription factor profiling; actives raise or lower the signal
# In short: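 HepG2 cells transiently transfected with cis-element reporter units and exposed for 24 h. Reporter mRNA measured by RT-PCR, FAM labelling, HpaI digestion and capillary electrophoresis. Changes in either direction fitted relative to DMSO.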
# [8] = ATG_BRE_CIS: Attagene CIS-FACTORIAL HepG2 Assay for human Bone Morphogenetic Protein (BMP) Response Element (BRE) (AID 2282933); conditions: HepG2 BMP response element reporter, Attagene transcription factor profiling; actives raise or lower the signal
# In short: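 Fluorescence-labelled reporter cDNA fragments, separated by capillary electrophoresis, gave the signal for this component of a 52-readout multiplex. HepG2 cells were transfected, exposed to chemicals for 24 h, and compared with DMSO using bidirectional fitting.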
# [9] = target: Retinoic acid receptor alpha (Homo sapiens) (UniProt P10276); experiment: ATG_DR5_RAR_CIS: Attagene CIS-FACTORIAL HepG2 Assay for human Retinoic Acid Receptor Alpha (RARE), DR5 submotif (AID 2282934); conditions: HepG2 Attagene cis-factorial RARE DR5 reporter, mRNA; actives raise or lower the signal
# In short: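 HepG2 cells transiently transfected with multiplexed reporter units; DR5 cis-element drives reporter through endogenous transcription factors. After 24 h dosing, reporter mRNA quantified by RT-PCR, fluorescent labeling, HpaI digestion and capillary electrophoresis; bidirectional fitting versus DMSO.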
# [10] = target: Transcription factor E2F1 (Homo sapiens) (UniProt Q01094); experiment: ATG_E2F_CIS: Attagene CIS-FACTORIAL HepG2 Assay for human E2F Transcription Factor 1 (AID 2282935); conditions: HepG2 Attagene cis-reporter, E2F reporter RNA transcripts; actives raise or lower the signal
# In short: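 Endogenous E2F1 activity read through cis-promoter reporter units transfected into HepG2. After 24 h compound treatment, reporter mRNA measured by RT-PCR, HpaI digestion and capillary electrophoresis. Bidirectional fit versus DMSO.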
# [11] = ATG_E_Box_CIS: Attagene CIS-FACTORIAL HepG2 Assay for human Enhancer Box (E-box) (AID 2282936); conditions: HepG2 E-box cis-reporter transcription, actives raise or lower the signal
# In short: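 HepG2 cells transiently transfected with multiplexed cis-element reporter units, dosed 24 h; reporter mRNA quantified by RT-PCR, 6-FAM labelling, HpaI digestion and capillary electrophoresis. E-box (USF1) signal fitted bidirectionally vs DMSO.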
# [12] = ATG_M_61_CIS: Attagene CIS-FACTORIAL HepG2 Assay for M61 Transcription Factor (Internal Marker) (AID 2282937); conditions: HepG2 Attagene CIS-FACTORIAL M61 internal marker reporter; actives raise or lower the signal
# In short: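 Readout is reporter mRNA by RT-PCR, fluorescent primer extension and capillary electrophoresis, with gain or loss fitted relative to DMSO. Transfected HepG2 cells carrying endogenous-TF-driven cis reporters were exposed to chemicals for 24 hours.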
# [13] = ATG_EGR_CIS: Attagene CIS-FACTORIAL HepG2 Assay for human Early Growth Response 1 (EGR1) (AID 2282938); conditions: HepG2 Attagene CIS-FACTORIAL EGR reporter mRNA; actives raise or lower the signal
# In short: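 After 24 h compound exposure, RNA from reporter-transfected HepG2 cells was reverse-transcribed, PCR-amplified, fluorescently labelled and resolved by capillary electrophoresis. EGR1 reporter transcript changes, up or down, were fitted against DMSO, reflecting endogenous transcription-factor activity.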
# [14] = ATG_M_19_CIS: Attagene CIS-FACTORIAL HepG2 Assay for M19 Transcription Factor (Internal Marker) (AID 2282939); conditions: HepG2 Attagene CIS-FACTORIAL M19 internal marker reporter; actives raise or lower the signal
# In short: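 HepG2, MRTU transient transfection, 24 h dosing. Total RNA → RT-PCR → 6-FAM primer extension → HpaI digest → CE fluorescence. Bidirectional curve fit, DMSO negative control.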
# [15] = target: Hepatocyte nuclear factor 3-beta (Homo sapiens) (UniProt Q9Y261); experiment: ATG_FoxA2_CIS: Attagene CIS-FACTORIAL HepG2 Assay for human Forkhead box A2 (FOXA2) (AID 2282942); conditions: HepG2 cis-reporter transcription factor activity, 24 h; actives raise or lower the signal
# In short: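 Endogenous transcription factor activity is captured via cis-element-driven reporter transcripts in transfected HepG2. Total RNA taken at 24 h post-dosing; labelled RT-PCR products resolved by capillary electrophoresis. Gain or loss fitted versus DMSO.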
# [16] = ATG_FoxO_CIS: Attagene CIS-FACTORIAL HepG2 Assay for human Forkhead box O (FoxO) (AID 2282943); conditions: HepG2 Attagene cis-reporter, FoxO element, mRNA; actives raise or lower the signal
# In short: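 HepG2 cells transiently transfected with cis-element-driven reporter units report endogenous FoxO activity. After 24 h chemical exposure, reporter mRNA quantified by RT-PCR, fluorescent labeling, HpaI digestion and capillary electrophoresis; bidirectional fit versus DMSO.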
# [17] = ATG_GATA_CIS: Attagene CIS-FACTORIAL HepG2 Assay for human GATA Binding Protein (AID 2282944); conditions: HepG2 GATA cis-element reporter, Attagene multiplex mRNA; actives raise or lower the signal
# In short: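 Cells: HepG2, transiently transfected with cis-regulated reporter transcription units. Exposure: 24 h. Detection: RT-PCR plus capillary electrophoresis of FAM-labeled fragments. Analysis: bidirectional, DMSO as baseline.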
# [18] = ATG_GLI_CIS: Attagene CIS-FACTORIAL HepG2 Assay for human Zinc Finger Protein GLI1 (AID 2282945); conditions: HepG2, Attagene cis-factorial reporter mRNA, GLI element; actives raise or lower the signal
# In short: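 Transiently transfected HepG2 cells report endogenous transcription factor activity via cis-element-driven reporter units. After 24 h compound exposure, reporter mRNA was measured by RT-PCR with capillary electrophoresis; bidirectional fitting against DMSO baseline.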
# [19] = ATG_Ets_CIS: Attagene CIS-FACTORIAL HepG2 Assay for human Erythroblast Transformation Specific (ETS) (AID 2282941); conditions: HepG2 ETS cis-reporter transcription, actives raise or lower the signal
# In short: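 After transient cis-reporter transfection, HepG2 cells receive test chemical for 24 h. Reporter mRNA levels, measured by RT-PCR and capillary electrophoresis fluorescence, are analysed bidirectionally relative to the DMSO baseline.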
# Chain of Transcription factor E2F1 (Homo sapiens) (Q01094 whole entry, looked up): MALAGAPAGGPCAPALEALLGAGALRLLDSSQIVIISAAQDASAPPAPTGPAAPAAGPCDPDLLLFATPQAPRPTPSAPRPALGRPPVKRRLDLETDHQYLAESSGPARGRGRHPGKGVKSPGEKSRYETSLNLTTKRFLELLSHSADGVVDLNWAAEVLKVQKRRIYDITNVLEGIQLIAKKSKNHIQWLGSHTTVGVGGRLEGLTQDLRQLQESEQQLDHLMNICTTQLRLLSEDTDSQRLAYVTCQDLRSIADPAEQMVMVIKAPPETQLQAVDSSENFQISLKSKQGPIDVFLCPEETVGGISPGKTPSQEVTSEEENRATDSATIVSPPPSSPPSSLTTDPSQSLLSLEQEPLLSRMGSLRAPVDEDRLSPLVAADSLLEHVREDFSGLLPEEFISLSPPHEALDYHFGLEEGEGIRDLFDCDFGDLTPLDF
# Chain of Retinoic acid receptor alpha (Homo sapiens) (P10276 whole entry, looked up): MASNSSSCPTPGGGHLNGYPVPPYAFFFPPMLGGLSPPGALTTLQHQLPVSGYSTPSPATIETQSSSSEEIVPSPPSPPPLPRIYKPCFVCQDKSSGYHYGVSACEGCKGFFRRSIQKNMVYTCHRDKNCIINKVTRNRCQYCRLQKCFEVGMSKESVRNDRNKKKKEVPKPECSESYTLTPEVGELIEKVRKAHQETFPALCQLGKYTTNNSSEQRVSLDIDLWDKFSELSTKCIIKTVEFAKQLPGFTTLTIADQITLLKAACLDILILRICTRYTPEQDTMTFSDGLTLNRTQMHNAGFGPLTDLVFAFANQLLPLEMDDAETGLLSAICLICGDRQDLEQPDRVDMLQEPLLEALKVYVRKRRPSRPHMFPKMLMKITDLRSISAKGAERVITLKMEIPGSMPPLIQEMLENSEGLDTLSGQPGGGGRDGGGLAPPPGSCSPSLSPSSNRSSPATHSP
# Chain of Hepatocyte nuclear factor 3-beta (Homo sapiens) (Q9Y261 whole entry, looked up): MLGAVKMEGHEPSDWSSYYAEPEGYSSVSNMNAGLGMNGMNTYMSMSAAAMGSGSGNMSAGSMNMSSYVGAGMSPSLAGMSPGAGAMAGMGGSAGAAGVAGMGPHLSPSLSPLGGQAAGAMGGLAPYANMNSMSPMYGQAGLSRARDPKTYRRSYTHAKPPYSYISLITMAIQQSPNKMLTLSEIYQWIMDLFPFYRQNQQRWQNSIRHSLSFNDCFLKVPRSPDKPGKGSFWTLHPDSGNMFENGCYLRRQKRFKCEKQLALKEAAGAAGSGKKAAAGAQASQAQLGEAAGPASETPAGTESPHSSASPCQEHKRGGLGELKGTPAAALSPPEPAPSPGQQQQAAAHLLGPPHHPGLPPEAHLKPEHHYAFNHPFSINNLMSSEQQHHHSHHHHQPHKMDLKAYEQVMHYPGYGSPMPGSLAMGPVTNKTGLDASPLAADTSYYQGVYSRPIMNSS
# Chain of Aryl hydrocarbon receptor (Homo sapiens) (P35869 whole entry, looked up): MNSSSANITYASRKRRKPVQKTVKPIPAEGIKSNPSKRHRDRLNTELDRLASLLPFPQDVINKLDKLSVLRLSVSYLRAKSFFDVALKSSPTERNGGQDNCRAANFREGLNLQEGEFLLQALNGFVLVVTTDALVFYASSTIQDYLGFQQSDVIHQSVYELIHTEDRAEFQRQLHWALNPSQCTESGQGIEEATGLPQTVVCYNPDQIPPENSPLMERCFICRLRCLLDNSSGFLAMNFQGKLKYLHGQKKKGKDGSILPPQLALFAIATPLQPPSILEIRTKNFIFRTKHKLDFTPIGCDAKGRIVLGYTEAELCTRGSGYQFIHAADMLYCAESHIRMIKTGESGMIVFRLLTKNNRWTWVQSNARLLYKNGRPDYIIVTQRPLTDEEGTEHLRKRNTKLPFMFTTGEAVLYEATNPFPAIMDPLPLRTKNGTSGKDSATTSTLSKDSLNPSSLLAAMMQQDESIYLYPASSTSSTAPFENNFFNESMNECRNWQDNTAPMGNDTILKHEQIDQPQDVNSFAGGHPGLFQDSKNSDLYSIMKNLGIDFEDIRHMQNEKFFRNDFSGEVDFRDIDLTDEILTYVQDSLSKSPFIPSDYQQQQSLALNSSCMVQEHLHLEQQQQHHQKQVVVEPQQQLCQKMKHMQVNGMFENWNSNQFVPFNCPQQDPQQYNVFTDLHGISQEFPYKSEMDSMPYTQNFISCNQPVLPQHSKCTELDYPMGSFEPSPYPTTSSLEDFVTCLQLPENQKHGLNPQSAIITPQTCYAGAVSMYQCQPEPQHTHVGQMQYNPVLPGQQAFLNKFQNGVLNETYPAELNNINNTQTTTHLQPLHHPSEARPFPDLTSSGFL
# Chain of CCAAT/enhancer-binding protein beta (Homo sapiens) (P17676 whole entry, looked up): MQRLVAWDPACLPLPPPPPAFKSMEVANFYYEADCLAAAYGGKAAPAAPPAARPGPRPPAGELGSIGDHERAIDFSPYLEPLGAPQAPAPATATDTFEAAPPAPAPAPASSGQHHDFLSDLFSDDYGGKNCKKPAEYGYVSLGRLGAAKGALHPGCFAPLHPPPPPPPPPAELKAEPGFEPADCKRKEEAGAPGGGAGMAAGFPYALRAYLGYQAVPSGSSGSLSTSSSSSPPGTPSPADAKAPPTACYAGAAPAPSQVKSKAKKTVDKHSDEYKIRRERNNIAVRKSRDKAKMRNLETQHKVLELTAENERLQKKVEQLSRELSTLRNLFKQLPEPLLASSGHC
smiles,measurement,setting,value
CCCSc1ccc2nc(NC(=O)OC)[nH]c2c1,outcome,[1],inactive
same,outcome,[2],inactive
same,outcome,[3],inactive
same,outcome,[4],inactive
same,outcome,[5],inactive
same,outcome,[6],inactive
same,outcome,[7],inactive
same,outcome,[8],inactive
same,outcome,[9],inactive
same,outcome,[10],inactive
same,outcome,[11],inactive
same,outcome,[12],inactive
same,outcome,[13],inactive
same,outcome,[14],inactive
same,outcome,[15],inactive
same,outcome,[16],inactive
same,outcome,[17],inactive
same,outcome,[18],inactive
O=[N+]([O-])c1ccc(O)cc1C(F)(F)F,AC50,[1],48 µM (active)
same,AC50,[2],58.8 µM (active)
same,AC50,[3],100 µM (active)
same,outcome,[4],inactive
same,AC50,[5],53.8 µM (active)
same,AC50,[6],71.8 µM (active)
same,AC50,[7],26.4 µM (active)
same,AC50,[8],37.5 µM (active)
same,outcome,[9],inactive
same,outcome,[10],inactive
same,outcome,[11],inactive
same,outcome,[12],inactive
same,outcome,[13],inactive
same,outcome,[14],inactive
same,outcome,[15],inactive
same,outcome,[16],inactive
same,outcome,[17],inactive
same,outcome,[18],inactive
Cc1cc(=O)oc2cc(N(C)C)ccc12,AC50,[1],54.1 µM (active)
same,outcome,[2],inactive
same,AC50,[3],46.7 µM (active)
same,outcome,[4],inactive
same,outcome,[5],inactive
same,outcome,[6],inactive
same,outcome,[7],inactive
same,outcome,[8],inactive
same,outcome,[9],inactive
same,outcome,[10],inactive
same,outcome,[11],inactive
same,outcome,[12],inactive
same,outcome,[13],inactive
same,outcome,[14],inactive
same,outcome,[15],inactive
same,outcome,[16],inactive
same,outcome,[17],inactive
same,outcome,[18],inactive
c1ccc(CCc2ccccc2)cc1,outcome,[1],inactive
same,outcome,[2],inactive
same,outcome,[3],inactive
same,AC50,[4],161 µM (active)
same,outcome,[5],inactive
same,AC50,[6],172 µM (active)
same,outcome,[7],inactive
same,outcome,[8],inactive
same,outcome,[9],inactive
same,outcome,[10],inactive
same,outcome,[11],inactive
same,outcome,[12],inactive
same,outcome,[13],inactive
same,outcome,[14],inactive
same,outcome,[19],inactive
same,outcome,[15],inactive
same,outcome,[16],inactive
same,outcome,[17],inactive
same,outcome,[18],inactive
CCCCN(CCCC)C(=O)N(CCCC)CCCC,outcome,[1],inactive
same,AC50,[2],44.5 µM (active)
same,outcome,[3],inactive
same,AC50,[4],27.9 µM (active)
same,outcome,[5],inactive
same,AC50,[6],58.5 µM (active)
same,outcome,[7],inactive
same,outcome,[8],inactive
same,outcome,[9],inactive
same,outcome,[10],inactive
same,outcome,[11],inactive
same,outcome,[12],inactive
same,outcome,[13],inactive
same,outcome,[14],inactive
same,outcome,[19],inactive
same,outcome,[15],inactive
same,outcome,[16],inactive
same,AC50,[18],51.7 µM (active)
O=C1OC[C@H](Cc2cccc(O)c2)[C@H]1Cc1cccc(O)c1,outcome,[1],inactive
same,outcome,[2],inactive
same,outcome,[3],inactive
same,AC50,[4],13.9 µM (active)
same,outcome,[5],inactive
same,outcome,[6],inactive
same,outcome,[7],inactive
same,outcome,[8],inactive
same,outcome,[9],inactive
same,outcome,[10],inactive
same,outcome,[11],inactive
same,outcome,[12],inactive
same,outcome,[13],inactive
same,outcome,[14],inactive
same,outcome,[15],inactive
same,outcome,[16],inactive
same,outcome,[17],inactive
same,outcome,[18],inactive
Cc1ccc(S(N)(=O)=O)cc1,outcome,[1],inactive
same,outcome,[2],inactive
same,outcome,[3],inactive
same,outcome,[4],inactive
same,outcome,[5],inactive
same,outcome,[6],inactive
same,outcome,[7],inactive
same,outcome,[8],inactive
same,outcome,[9],inactive
same,outcome,[10],inactive
same,outcome,[11],inactive
same,outcome,[12],inactive
same,outcome,[13],inactive
same,outcome,[14],inactive
same,outcome,[19],inactive
same,outcome,[15],inactive
same,outcome,[16],inactive
same,outcome,[17],inactive
same,outcome,[18],inactive
